In PubChem BioAssay (NCATS) one finds Potency and activity change, negative = cytotoxicity data, which are given here for 38 compounds.

Inconclusive results are not listed. Entries that show only a call come without a potency. Calls of active or inactive are those of the source. Calls follow the shape of the dose curve; as a rule, active = well fitted cell-killing curve with a large enough effect; inconclusive = small, poorly fitted or top-dose-only effect, or effect the other way; inactive = flat fitted curve, though single readings scatter.

The subject of the first experiment is C33A. Put plainly: Primary qHTS to identify gynecologic anti-cancer compounds using libraries of approved drugs and bioactive compounds (AID 1345084). Also: nearly all actives have a fitted effect of over 55% in size. The note with it: Gynecologic cancer cell panel viability, ATPlite luminescence, 48 h; series mostly up to 57.5 µM. In a few lines:
(§1)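 Cytotoxicity screen measuring ATP content by luciferase luminescence. Each compound is applied at five concentrations for 48 h at 37 C with 5% CO2.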
On to `C[C@H]1[C@H](C)CC[C@]2(C(=O)O)CC[C@]3(C)C(=CC[C@@H]4[C@@]5(C)C[C@@H](O)[C@H](O)[C@@](C)(CO)[C@@H]5CC[C@]43C)[C@H]12`, for which the Potency result is “inactive”.

With `COc1cc(C[C@H]2COC(=O)[C@@H]2Cc2ccc(O)c(OC)c2)ccc1O`, the Potency entry is “inactive”.

In the case of `COC(=O)C1=CO[C@@H](O[C@@H]2O[C@H](CO)[C@@H](O)[C@H](O)[C@H]2O)[C@@H]2[C@@](C)(O)[C@@H](O)C[C@]12O`, the Potency result is “inactive”.

For `C/C(=C\CCC(C)(O)c1ccc(C)cc1)C(=O)O` (stereo not drawn), the Potency result is “inactive”.

Turning to `C/C=C(\C)C(=O)O[C@H]1[C@H](O)[C@]2(COC(C)=O)[C@H](O)C[C@]3(C)C(=CCC4[C@@]5(C)CC[C@H](O[C@@H]6O[C@H](C(=O)O)[C@@H](O[C@@H]7O[C@H](CO)[C@@H](O)[C@H](O)[C@H]7O)[C@H](O)[C@H]6O[C@@H]6O[C@H](CO)[C@@H](O)[C@H](O)[C@H]6O)[C@](C)(CO)C5CC[C@]43C)[C@@H]2CC1(C)C` (stereo partly drawn), the activity change, negative = cytotoxicity was 1.25% [at 11.6 µM] (inactive).

Take `COC1=Cc2c(nc3n(c2=O)C(C)C(=O)NC3(O)C(C)C)OC=C1` (stereo not drawn): the Potency result was “inactive”.

Turning to `COc1c(C(CC(C)C)OC(C)=O)ccc(Oc2c(O)cc(C)cc2/C=C/C(C)=O)c1C(=O)O` (stereo not drawn), the Potency result is “inactive”.

For the compound `COc1cc(O[C@@H]2O[C@H](CO)[C@@H](O)[C@H](O)[C@H]2O)c(CCC(=O)OC[C@H]2O[C@@H](Oc3cc(OC)c(C4OC(=O)C(C)(O)C4O)cc3CCC(=O)O)[C@H](O)[C@@H](O)[C@@H]2O)cc1C1OC(=O)C(C)(O)C1O` (stereo partly drawn), the activity change, negative = cytotoxicity was -6.26% [at 11.6 µM] (inactive).

`CC1CC(O)CC(C)(C)C1(O)CCO` (stereo not drawn): the Potency entry is “inactive”.

For `CC(=O)c1c(O)cc2c(c1C)C(=O)CC(O)C2` (stereo not drawn), the Potency result was “inactive”.

The next experiment deals with CAOV3. Described as above. The note with it: Gynecologic cancer cell panel viability, ATPlite luminescence, 48 h; series mostly up to 57.5 µM. The essentials: as §1
As to `CC1(C)CCC(C)(C)c2cc3c(cc21)Sc1ccccc1N=C3c1ccc(C(=O)O)cc1`, the Potency result was “inactive”.

On to `O=C(O)c1n[nH]c2c1C[C@H]1C[C@@H]21`, for which the Potency entry was “inactive”.

`COc1cc(C2Oc3c(O)cc(CCCO)cc3C2CO)ccc1O[C@H]1O[C@H](C)[C@@H](O)[C@H](O)[C@@H]1O` (stereo partly drawn): the Potency entry was “inactive”.

As to `CC(=C/C(=O)O)/C=C/[C@]1(O)[C@@]2(C)CO[C@]1(C)C[C@H](O[C@@H]1O[C@H](CO)[C@@H](O)[C@H](O)[C@H]1O)C2`, the Potency result is “inactive”.

For the compound `CC1(C)CC[C@]2(C(=O)O)CC[C@]3(C)C(=CCC4[C@@]5(C)C[C@H](O)[C@H](O[C@@H]6OC[C@H](O)[C@H](O)[C@H]6O)[C@@](C)(CO)C5CC[C@]43C)[C@@H]2C1` (stereo partly drawn), the Potency result was “inactive”.

`C1CCN2CC3C[C@@H](CN4CCCC[C@@H]34)[C@H]2C1`: the Potency entry was “inactive”.

As to `COc1ccc(C)c2sc(NC(=O)c3ccncc3)nc12`, the Potency result is “inactive”.

As for `CC(C)[C@@H](C)/C=C/[C@@H](C)[C@H]1CC[C@H]2C3=CC=C4C[C@@H](O)CC[C@]4(C)[C@H]3CC[C@]12C`, the Potency result is “inactive”.

On to `COc1ccccc1CC(C(=O)O)N(C)C(=O)c1ccccc1` (stereo not drawn), for which the Potency entry was “inactive”.

Turning to `C=C1[C@@H]2[C@H]3OC(=O)C(=C)[C@@H]3CC[C@@](C)(O)[C@@H]2C[C@@H]1O[C@@H]1O[C@H](CO)[C@@H](O)[C@H](O)[C@H]1O`, the Potency result was “inactive”.

As to `COCCCNCC1COc2ccccc2O1` (stereo not drawn), the Potency entry is “inactive”.

As to `COc1cc(/C=C/C(=O)OC2CC(OC(C)=O)C(OC(C)=O)C3C2CCC2C(=O)OC(c4ccoc4)CC23C)ccc1O[C@@H]1O[C@H](CO)[C@@H](O)[C@H](O)[C@H]1O` (stereo partly drawn), the Potency result is “inactive”.

With `CO[C@@H]1CC[C@H](OC[C@]2(COC(=O)c3ccc(C)[nH]3)[C@H](OC(C)=O)CC[C@@]3(C)[C@@H]4CC=C(C)[C@@H](C5=C(O)C(=O)OC5O)[C@]4(C)CC[C@@H]32)O[C@H]1C` (stereo partly drawn), the Potency result is “inactive”.

Turning to `C=C1CCC2C(OC(=O)C2(O)COC(C)=O)C2C(=C)C(O)CC12` (stereo not drawn), the Potency entry was “inactive”.

Regarding `CC1=C2C=C(CO)C(CO)CCC2(C)CCC1=O` (stereo not drawn), the Potency result is “inactive”.

In the case of `C=C1[C@H]2CC[C@]3(O)[C@@](CC[C@@H]4[C@](C)(C(=O)O)CCC[C@]43C)(C2)[C@H]1OC(=O)/C(C)=C\C`, the Potency result was “inactive”.

Consider `O=C(O[C@H]1[C@@H]2C=CO[C@@H](O[C@@H]3O[C@H](CO)[C@@H](O)[C@H](O)[C@H]3O)[C@@H]2[C@@]2(CO)O[C@@H]12)c1ccc(O)cc1`, for which the Potency entry was “inactive”.

Consider `CC(C)(O)/C=C1/C(=O)C(C)(C)C(=O)C(C)(C)C1(O)O[C@@H]1O[C@H](COC(=O)c2cc(O)c(O)c(O)c2)[C@@H](O)[C@H](O)[C@H]1O` (stereo partly drawn), for which the Potency entry is “inactive”.

For `CN1CC[C@@H](NC(=O)Nc2ccc(C#N)cc2)C[C@@H]1c1nc2ccccc2[nH]1`, the Potency result was “inactive”.

`C[C@H]1[C@H](C)CC[C@]2(C(=O)O[C@@H]3O[C@H](CO)[C@@H](O)[C@H](O)[C@H]3O)CC[C@]3(C(=O)O)C(=CCC4[C@@]5(C)CC[C@H](O[C@@H]6O[C@H](CO)[C@@H](O)[C@H](O)[C@H]6O)C(C)(C)C5CC[C@]43C)[C@H]12` (stereo partly drawn): the activity change, negative = cytotoxicity was 0.882% [at 11.6 µM] (inactive).

Regarding `c1nc(NC2CCCCCC2)c2cc(CNC[C@H]3CCCO3)sc2n1`, the Potency result is “inactive”.

Turning to `CCNC(=O)[C@H]1O[C@H](n2cnc3c(NCC(c4ccccc4)c4ccccc4)nc(C(=O)NCCNC(=O)NC4CCN(c5ccccn5)CC4)nc32)[C@H](O)[C@@H]1O`, the Potency entry was “inactive”.

Regarding `CC1CC(=O)C2=C(O1)OC1(C)CCC3C(C)(C)C=CC(=O)C3(C)C1C2` (stereo not drawn), the Potency result is “inactive”.

With `COc1ncc(-c2ccc3c(Nc4cc(Oc5cc(F)cc(F)c5)cc(C(=O)O)c4)c(S(=O)(=O)NC4CC4)cnc3c2)c(OC)n1`, the Potency result was “inactive”.

For the compound `CC(=O)O[C@@H]1[C@H]2[C@@H](OC(=O)c3ccccc3)[C@@H](C)C[C@]2(O)[C@H](OC(C)=O)[C@@]2(C)[C@@H]3CC(C)(C)C(=O)[C@]3(OC(C)=O)C[C@@]12C`, the Potency result was “inactive”.

Consider `COc1ccc(/C=C/C(=O)O[C@@H]2[C@@H](OC(C)=O)[C@@H](OC(C)=O)[C@H](O[C@H]3[C@@H]4C=CO[C@@H](O[C@@H]5O[C@H](CO)[C@@H](O)[C@H](O)[C@H]5O)[C@@H]4[C@@]4(CO)O[C@@H]34)O[C@H]2C)cc1O`, for which the Potency result is “inactive”.

`CC1=CC(=O)OC(C)(CC(C)(O)C(=O)O)C1` (stereo not drawn): the Potency entry was “inactive”.

For the compound `O=C(OCc1cccc(O)c1O[C@@H]1O[C@H](CO)[C@@H](O)[C@H](O)[C@H]1O)C1(O)C(=O)C2C=CC1C1C=CC(=O)C(O)(C(=O)OCc3cccc(O)c3O[C@@H]3O[C@H](CO)[C@@H](O)[C@H](O)[C@H]3O)C21` (stereo partly drawn), the activity change, negative = cytotoxicity is -10.6% [at 11.6 µM] (inactive).

For `C[C@H]1[C@H](C)CC[C@]2(C(=O)O)CC[C@]3(C)C(=CC[C@@H]4[C@@]5(C)C[C@@H](O)[C@H](O)[C@@](C)(CO)[C@@H]5CC[C@]43C)[C@H]12`, the Potency result is “inactive”.

Regarding `COc1cc(C[C@H]2COC(=O)[C@@H]2Cc2ccc(O)c(OC)c2)ccc1O`, the Potency result was “inactive”.

In the case of `COC(=O)C1=CO[C@@H](O[C@@H]2O[C@H](CO)[C@@H](O)[C@H](O)[C@H]2O)[C@@H]2[C@@](C)(O)[C@@H](O)C[C@]12O`, the Potency result is “inactive”.

Regarding `C/C(=C\CCC(C)(O)c1ccc(C)cc1)C(=O)O` (stereo not drawn), the Potency result is “inactive”.

Consider `C/C=C(\C)C(=O)O[C@H]1[C@H](O)[C@]2(COC(C)=O)[C@H](O)C[C@]3(C)C(=CCC4[C@@]5(C)CC[C@H](O[C@@H]6O[C@H](C(=O)O)[C@@H](O[C@@H]7O[C@H](CO)[C@@H](O)[C@H](O)[C@H]7O)[C@H](O)[C@H]6O[C@@H]6O[C@H](CO)[C@@H](O)[C@H](O)[C@H]6O)[C@](C)(CO)C5CC[C@]43C)[C@@H]2CC1(C)C` (stereo partly drawn), for which the activity change, negative = cytotoxicity was -14.1% [at 11.6 µM] (inactive).

For `COC1=Cc2c(nc3n(c2=O)C(C)C(=O)NC3(O)C(C)C)OC=C1` (stereo not drawn), the Potency result was “inactive”.

For the compound `COc1c(C(CC(C)C)OC(C)=O)ccc(Oc2c(O)cc(C)cc2/C=C/C(C)=O)c1C(=O)O` (stereo not drawn), the Potency entry was “inactive”.

As for `COc1cc(O[C@@H]2O[C@H](CO)[C@@H](O)[C@H](O)[C@H]2O)c(CCC(=O)OC[C@H]2O[C@@H](Oc3cc(OC)c(C4OC(=O)C(C)(O)C4O)cc3CCC(=O)O)[C@H](O)[C@@H](O)[C@@H]2O)cc1C1OC(=O)C(C)(O)C1O` (stereo partly drawn), the activity change, negative = cytotoxicity is -7.94% [at 11.6 µM] (inactive).

With `CC1CC(O)CC(C)(C)C1(O)CCO` (stereo not drawn), the Potency entry was “inactive”.

With `CC(=O)c1c(O)cc2c(c1C)C(=O)CC(O)C2` (stereo not drawn), the Potency entry was “inactive”.
